DT40 TDP1 no CPT = qHTS for Inhibitors of human tyrosyl-DNA phosphodiesterase 1 (TDP1): qHTS in cells in absence of CPT | DT40 Tdp1-/- hTDP1 cells, no CPT, ATP luminescence, 48 h | Potency, µM (titrated, usually from 46.2 µM), actives largely listed as inhibitors | hit rate 15% among 420,000; further: nearly all actives have a fitted effect of over 55% in size
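Seeded 400 DT40-hTDP1 cells/well (vehicle DMSO, no 20 nM CPT); pinned compounds; ≥48 hr at 37 °C; CellTiter-Glo luminescence as viability measure.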
HT1080NT lethal = kills 2HG-producing HT-1080-NT fibrosarcoma cells. hit rate 1.6% among 360,000. HT-1080-NT fibrosarcoma viability, CellTiter-Glo ATP luminescence, 48 h. Potency, µM (doses to about 46.1 µM), actives largely listed as cytotoxic;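 further: NT is the 2HG producing partner of a matched IDH1 knockdown line; nearly all actives have a fitted effect of over 55% in size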
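750 cells/well, RPMI + 5% FBS; 2 h settle, compound pin-transfer, 48 h at 37 degrees C. CellTiter-Glo 10 min RT, luminescence. Normalized to DMSO and media-only wells.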
12-LOX inh = blocks human arachidonate 12S-lipoxygenase; hit rate 1.1% among 580,000; purified 12hLO, xylenol orange hydroperoxide absorbance; Potency, µM (series often up to 108 µM), hits mostly inhibitors; P18054; AID 1671190
Target sequence (P18054 whole entry, looked up): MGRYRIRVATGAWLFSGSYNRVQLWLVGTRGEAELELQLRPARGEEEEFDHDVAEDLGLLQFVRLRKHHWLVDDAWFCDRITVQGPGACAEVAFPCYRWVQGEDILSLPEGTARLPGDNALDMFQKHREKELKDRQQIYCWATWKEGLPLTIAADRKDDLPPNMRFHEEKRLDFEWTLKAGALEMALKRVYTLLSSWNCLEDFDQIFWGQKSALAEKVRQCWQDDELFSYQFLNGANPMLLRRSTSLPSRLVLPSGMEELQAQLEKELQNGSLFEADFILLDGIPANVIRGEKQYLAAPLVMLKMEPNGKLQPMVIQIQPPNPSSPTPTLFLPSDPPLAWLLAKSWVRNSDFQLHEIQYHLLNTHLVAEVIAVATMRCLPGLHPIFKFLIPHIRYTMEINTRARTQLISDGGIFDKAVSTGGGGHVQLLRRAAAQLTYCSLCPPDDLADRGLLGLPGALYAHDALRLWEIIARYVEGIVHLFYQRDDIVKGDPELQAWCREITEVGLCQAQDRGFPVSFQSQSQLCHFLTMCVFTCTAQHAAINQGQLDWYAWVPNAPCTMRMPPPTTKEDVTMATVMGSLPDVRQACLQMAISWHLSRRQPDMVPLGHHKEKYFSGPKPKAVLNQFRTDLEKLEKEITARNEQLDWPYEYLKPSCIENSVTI
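Hydroperoxide product was detected by ferrous iron/xylenol orange as the 573 to 405 nm absorbance ratio. Arachidonic acid at 40 uM (final) was turned over for 30 min at room temperature by 150 nM human 12hLO, pH 7.0 Hepes buffer, after 15 min compound preincubation.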
TDP1 cell CPT = DT40-hTDP1 cell growth loss with CPT; chicken DT40 Tdp1-/-;hTDP1 cells + 20 nM CPT, ATP luminescence, 48 h; Potency, µM (highest dose often 46.2 µM), usual class: inhibitors; hit rate 12% among 420,000; further: nearly all actives have a fitted effect of over 55% in size
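Cell growth measured by CellTiter-Glo luminescence after a minimum 48 h, 37 C compound exposure with 20 nM CPT in Tdp1-knockout DT40 cells stably expressing hTDP1, seeded 400/well; qHTS titration format.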
HT1080 IDH1KD tx = HT-1080 IDH1 knockdown cell toxicity (counter line) | HT-1080 IDH1 knockdown viability, ATP luminescence, 48 h | Potency, µM (titrated, usually from 46.1 µM), hits mostly cytotoxic | hit rate 2% among 360,000 | AID 686971
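IDH1KD HT-1080 cells, 750/well, RPMI + 5% FBS; compound pinned after 2 h settling; 48 h, 37 °C; CellTiter-Glo luminescence; % activity normalised to DMSO and no-cell wells; curves fitted, classed by r2 and efficacy.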
IL1B secr inh = inhibitors of inflammasome signaling (IL-1 beta secretion); THP-1 LPS/ATP IL-1B secretion, AlphaLISA, 16 h; stronger effect = lower value; hit rate 4.7% among 360,000; activity change, % at 57.5 µM; AID 743279; in the data active means activity change below about -50%; inconclusive means mostly about -30% to -49%
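THP-1 cells pretreated 1 hr with compounds (up to 57.5 uM final), then stimulated with LPS (250 ng/mL final) plus ATP (1.25 mM final); secreted IL-1B measured by AlphaLISA after 16 hr, decreased signal indicating inhibition.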
Numbers stand for hits; n = inactive; u = inconclusive; x = not tested or not shown; ! = not confirmed by another sample. This excerpt belongs to a sample that is enriched for hits. Unless noted, the call rests on the fitted dose curve; in most records, active means well fitted curve in the direction sought with a large enough effect; inconclusive means small, poorly fitted or top-dose-only effect, or another doubt; inactive means no such curve, though single readings can be large; an effect the other way counts as inactive or inconclusive.

SMILES	DT40 TDP1 no CPT	HT1080NT lethal	12-LOX inh	TDP1 cell CPT	HT1080 IDH1KD tx	IL1B secr inh
O=[N+]([O-])c1ccccc1S(=O)c1ccccc1[N+](=O)[O-]	16µM	21µM	n	10µM	u	n
CN1CCN(CCC(=O)N/N=C/c2ccccc2F)CC1	n	n	n	n	n	n
COc1ccc(C(CCN2CCCC(C)C2)c2c(OC)cc(OC)c3c(C)cc(=O)oc23)cc1 (centres undefined)	23.1µM	n	n	13µM	n	n
COc1cccc(C(=O)/C=C2\Sc3ccccc3N2C)c1	u	n	u	u	n	-76.7
COC(=O)CC1C(=O)NCCN1S(=O)(=O)c1ccc(Cl)cc1C(F)(F)F (centres undefined)	x	x	n	x	x	x
COc1ccc(CCNc2ncnc3c2cnn3-c2ccc(F)cc2)cc1	u	x	n	u	x	x
CCNC(=S)N/N=C/c1cn(Cc2ccccc2F)c2ccccc12	5.8µM	n	40µM	6.5µM	n	n
Cc1ccc(/C=N/Nc2nc3ccccc3[nH]2)s1	u	n	u	15µM	n	-108
Clc1ccc(OCCOCCN2CCc3ccccc3C2)c(Cl)c1	23.1µM	23.1µM	u	u	23.1µM	-82.5
CCOC(=O)C1=C(CC)Nc2ccccc2N=C1NC(=O)c1ccc(S(=O)(=O)N2CCOCC2)cc1	u	n	n	u	n	n
CC(c1ccccc1)N1CCN(C(=O)CCl)CC1 (centres undefined)	18.4µM	u	n	11.6µM	n	-78.8
C=CCNC(=O)/C(C#N)=C/c1c(N2CCN(c3ccc(OC)cc3)CC2)nc2c(C)cccn2c1=O	13µM	n	n	u	n	n
CCOC(=O)c1cnc2ccc(OCC)cc2c1Nc1cc(C)ccc1OC	x	x	n	x	x	x
O=C(c1ccccc1)c1ccc(OCCOCCN2CCN(Cc3ccccc3)CC2)cc1	21µM	18µM	u	23µM	u	u
COc1cc2c(cc1OC)C(C)N(C(=O)C1COc3ccccc3O1)CC2 (centres undefined)	25.9µM	n	n	16.4µM	n	-51.1
O=C(NCCc1ccccc1)C1CCCN1C(=O)Nc1ccc(Cl)cc1 (centres undefined)	u	n	u	16µM	n	n
O=c1[nH]c(N2CCOCC2)nc2c1CCN(Cc1ccc(F)c(Br)c1)CC2	x	x	n	x	x	x
COc1ccc(S(=O)(=O)N2CCC(C)CC2)cc1N(C)S(=O)(=O)c1ccccc1	u	n	n	u	n	n
C=CCNC(=O)c1onc(CCl)c1C(=O)OC	u	u	n	23µM	26µM	n
CC(C)(C)C(=O)C(Cl)C(=O)Nc1ccccc1 (centres undefined)	4.1µM	n	n	5.2µM	u	u
Cc1ccccc1NC(=O)c1sc2nc3c(cc2c1N)CCCC3	3.3µM	x	u	u	x	x
O=C(Nc1cccc(F)c1)C1CCN(c2nc3ccccc3nc2C(F)(F)F)CC1	16.4µM	x	u	18.4µM	x	x
Cc1ccccc1S(=O)(=O)N1C[C@H]2CON(C)[C@H]2C[C@H]1c1cccc(Br)c1	u	n	n	n	n	n
C=CCn1c(O)c(N=Nc2ccccc2O)c2ccccc21	18µM	n	u	u	n	u
COc1cc(N2CCC(O)CC2)ccc1Nc1nnc(Cl)c(Nc2ccccc2S(C)(=O)=O)n1	16.4µM	u	x	20.6µM	n	n
SMILES	DT40 TDP1 no CPT	HT1080NT lethal	12-LOX inh	TDP1 cell CPT	HT1080 IDH1KD tx	IL1B secr inh
CNC(=O)[C@@H]1C[C@H](n2cc(CNC(=O)c3ccccc3OC)nn2)CN1	x	x	n	x	x	x
CC(C)CC(=O)Nc1ccc2nc(SCC(=O)N3CCCC3)sc2c1	23µM	x	n	23µM	x	x
CC(C)(C)/C(COc1ccccc1[N+](=O)[O-])=N/O	n	n	n	u	n	n
O=C(CNC(=O)c1ccccc1Cl)NCC(c1cccs1)N1CCOCC1 (centres undefined)	n	n	n	n	n	n
CCN(CC)C(=O)c1ccc(-c2nnc(Nc3ccc(O)cc3)c3ccccc23)cc1	u	n	n	n	n	n
CN1CCN(c2ccccc2NC(=O)c2ccc(N3CCCCC3)c([N+](=O)[O-])c2)CC1	12µM	n	n	12µM	n	-63
O=S(Cc1cccc(C(F)(F)F)c1)Cc1ccc(F)cc1Cl (centres undefined)	x	x	n	x	x	x
N=c1sccn1CC(=O)NC(c1ccccc1)c1ccccc1	u	n	n	u	n	-52
O=C(NCC1CCCO1)/C(=C\c1cccc([N+](=O)[O-])c1)NC(=O)c1ccccc1 (centres undefined)	n	n	n	n	n	n
CCOC(=O)c1c(CN2CCC(C(=O)NCC(F)(F)F)CC2)nc2ccccc2c1C	x	x	n	x	x	x
CCS/C(N)=N/N=C/c1cc(C)ccc1O	0.82µM	n	n	0.58µM	u	-55
Cc1cc(N2CCN(C)CC2)ccc1NC(=O)c1ccc(-c2ccc(Cl)cc2)o1	u	23µM	n	u	23µM	u
C#CC(C)(C)NS(=O)(=O)c1cc(-c2nnc(Nc3ccc(C)cc3)c3ccccc23)ccc1C	u	x	n	21µM	x	x
CCN(CC)c1nc2ccccc2nc1C(=O)Nc1cc(C(=O)OC)cc(C(=O)OC)c1	x	x	n	x	x	x
COc1ccc(/C=C2\SC(=S)N(CCC(=O)NCCCN3CCOCC3)C2=O)cc1	u	n	n	n	n	-66
Cn1cccc1C(=O)c1ccc(Cl)cc1Cl	n	n	u	n	n	n
O=C(CCCc1nc(-c2ccc(Cl)cc2)no1)Nc1cccnc1	15µM	n	n	16µM	u	n
Cn1cc(C(=O)N2CCN(CC(=O)N3CCCC3)CC2)c2ccccc21	x	x	n	x	x	x
CCCC(=O)C1=C(c2ccccc2)C(C#N)(C#N)C(C#N)=C1N	15µM	n	u	18µM	n	n
Cc1cccc(NS(=O)(=O)c2c(C)noc2C)c1	n	n	n	n	n	n
CC(NC(=O)COc1ccc(NC(=O)C2CC2)cn1)c1cccs1 (centres undefined)	x	x	n	x	x	x
CCN(C(=O)c1cnc(NC(C)C)cc1C(F)(F)F)c1ccc(Cl)cc1Cl	16µM	u	n	8.2µM	u	n
S=C(NCc1ccccc1)NCc1cccc(Cl)c1	n	n	u	n	n	n
CC(=O)Nc1ccc(NC(=O)c2ccc3nc[nH]c3c2)cc1	x	x	n	x	x	x
Cc1cc(NC(=O)c2cc(-c3ccccc3C)nc3ccccc23)no1	21µM	n	u	u	n	n
O=c1cc(COc2ccc(-c3ccccc3)cc2Cl)nc2sccn12	x	x	n	x	x	x

Screening data as filed in PubChem BioAssay.
